In PubChem BioAssay (Tox21):
Inconclusive results are not listed. Active and inactive are the calls of the source. Unless noted, calls come from the whole dose curve; as a rule, active = well fitted curve in the direction sought with a large enough effect in the repeat runs; inconclusive = weak or mixed curves; inactive = no such curve, though single readings can be large; an effect the other way counts as inactive or inconclusive.

What was measured:
[1] = qHTS assay to identify small molecule antagonists of the estrogen receptor beta (ER-beta) signaling pathway - cell viability counter screen (AID 1259382); conditions: ER-beta-UAS-bla HEK293T viability, CellTiter-Glo luminescence, 16 h; series mostly up to 92.4 µM;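 note: HEK293T cells carrying ER-beta-UAS-bla reporter stimulated with estradiol; nearly all actives have a fitted effect of over 55% in size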
In short: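 HEK293T ER-beta-UAS-bla, 2% charcoal-stripped FBS; compounds + 1nM E2 16 hr 37C; CellTiter-Glo luminescence, 30 min RT.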

[2] = target: Estrogen receptor (Homo sapiens) (UniProt P03372); experiment: qHTS assay to identify small molecule agonists of the estrogen receptor alpha (ER-alpha) signaling pathway in the presence of an antagonist (AID 1259383; calls by dose curve; note: top concentration of the series differs between compounds; nearly all actives have a fitted effect of over 15% in size); conditions: VM7Luc4E2 cells, ERE-luciferase, +ICI-182,780, 22 h; series mostly up to 92.4 µM
In short: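 ER-alpha agonism measured under antagonist challenge: 10.0nM ICI-182,780 (final) plus compound, 15 concentrations, 22hr, VM7Luc4E2 ERE-luciferase cells. Read by luminescence.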

[3] = qHTS assay to identify small molecule agonists or antagonists of the thyroid stimulating hormone receptor (TSHR) signaling pathway - wild type cell line counter screen (AID 1259384; calls by dose curve); conditions: HEK293 wild type, cAMP HTRF counter-screen; series mostly up to 92.4 µM
In short: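 Wild-type Hek293 cells, 800/well, 18 h at 37C, then compound with Ro20-1724 for 30 min RT. cAMP by HTRF (cAMP-d2/anti-cAMP cryptate), 1 h RT, fluorescence read. 15 concentrations, triplicates.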

[4] = target: Thyrotropin receptor (Homo sapiens) (UniProt P16473); experiment: qHTS assay to identify small molecule antagonists of the thyroid stimulating hormone receptor (TSHR) signaling pathway (AID 1259385; calls by dose curve; note: nearly all actives have a fitted effect of over 20% in size); conditions: TSHR-HEK293 cAMP HTRF, TSH-stimulated antagonist mode; series mostly up to 92.4 µM
In short: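 TSHR-HEK293 cells (800/well) plated 18 h, then compounds with Ro20-1724 and TSH at 1.5 ng/mL final, 30 min at room temperature. cAMP quantified by HTRF (cAMP-d2/anti-cAMP-cryptate, 1 h); 15 concentrations in triplicate.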

[5] = qHTS assay to identify small molecule agonists of the estrogen receptor alpha (ER-alpha) signaling pathway in the presence of an antagonist - cell viability counter screen (AID 1259386); conditions: VM7Luc4E2 viability, CellTiter-Fluor fluorescence, 22 h; series mostly up to 92.4 µM;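 note: cells exposed to compounds for 22 h at 37 °C before the viability read; nearly all actives have a fitted effect of over 30% in size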
In short: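 Steps: 5-day stripped-FBS culture; seed and incubate 24hr; add ICI-182,780 (10.0nM final); pin 15-point compound titration; incubate 22hr at 37C; add CellTiter-Fluor at 21hr; read fluorescence.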

[6] = target: Progesterone receptor (Homo sapiens) (UniProt P06401); experiment: qHTS assay to identify small molecule agonists of the progesterone receptor (PR) signaling pathway (AID 1346784; calls by dose curve; note: nearly all actives have a fitted effect of over 30% in size); conditions: PR-UAS-bla HEK293T, beta-lactamase FRET ratio, 16 h; series mostly up to 92.4 µM
In short: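 Seed PR-UAS-bla HEK 293T cells (2% charcoal-stripped FBS), incubate 6 hr at 37C; add compounds in DMSO, 16 hr at 37C; add LiveBLAzer B/G substrate, 2 hr RT; read fluorescence intensity.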

[7] = target: Progesterone receptor (Homo sapiens) (UniProt P06401); experiment: qHTS assay to identify small molecule antagonists of the progesterone receptor (PR) signaling pathway (AID 1346795; active = well fitted inhibition curve with a large enough effect in the signal ratio in the repeat runs, not every such curve was filed as active; the % refers to the signal ratio); conditions: PR-UAS-bla HEK293T, beta-lactamase FRET ratio, 16 h; series mostly up to 92.4 µM
In short: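 Screening used a GripTite HEK293T line with PR-responsive UAS-beta-lactamase. Cells were challenged with compound in the presence of 1 nM R5020 final for 16 hr at 37C; B/G FRET substrate, 2 hr room temperature, fluorescence.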

[8] = qHTS assay to identify small molecule antagonists of the progesterone receptor (PR) signaling pathway - cell viability counter screen (AID 1346798); conditions: PR-UAS-bla HEK293T viability, CellTiter-Glo luminescence, 16 h; series mostly up to 92.4 µM; note: nearly all actives have a fitted effect of over 50% in size
In short: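 Measures cytotoxicity in parallel with the PR antagonist reporter read: HEK293T PR-UAS-bla cells get compound and R5020 for 16 hr, and remaining viable cells are quantified by CellTiter-Glo luminescence.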

[9] = qHTS assay to identify small molecule agonists of the progesterone receptor (PR) signaling pathway - cell viability counter screen (AID 1346799; calls by dose curve; note: nearly all actives have a fitted effect of over 45% in size); conditions: PR-UAS-bla HEK293T viability, CellTiter-Glo luminescence, 16 h; series mostly up to 92.4 µM
In short: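 Using the same plates as the PR reporter screen, HEK293T PR-UAS-bla cells received compounds for 16 hr at 37C and were then lysed with CellTiter-Glo; luminescence was read 30 min later at room temperature.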

[10] = qHTS assay to identify small molecule antagonists of the TGF-beta/Smad signaling pathway - cell viability counter screen (AID 1346824); conditions: SBE-bla HEK293T viability, CellTiter-Glo luminescence; series mostly up to 76.8 µM; note: nearly all actives have a fitted effect of over 50% in size
In short: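 SBE-bla HEK 293T cells, incubated overnight, then compound plus 0.25 ng/mL TGF-beta1 (stock added) for 5 hr at 37 C. Viability was read in the same wells by CellTiter-Glo luminescence after 30 min at room temperature.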

[11] = qHTS assay to identify small molecule agonists of the TGF-beta/Smad signaling pathway - cell viability counter screen (AID 1346829); conditions: SBE-bla HEK293T viability, CellTiter-Glo luminescence, 5 h; series mostly up to 76.8 µM; note: top concentration of the series differs between compounds; nearly all actives have a fitted effect of over 45% in size
In short: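 SBE-bla HEK 293T cells plated overnight, compound exposure 5 hr at 37 C. Viability read in the same wells by CellTiter-Glo luminescence after 30 min at room temperature, following the beta-lactamase read.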

[12] = qHTS assay to identify small molecule agonists of the TGF-beta/Smad signaling pathway (AID 1346859; active = well fitted activation curve with a large enough effect in the signal ratio in the repeat runs, not every such curve was filed as active; the % refers to the signal ratio); conditions: SBE-bla HEK293T, TGF-beta/Smad beta-lactamase reporter, 5 h; series mostly up to 76.8 µM
In short: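 Beta-lactamase reporter activity downstream of Smad binding elements was measured in stably transfected HEK 293T cells; compounds were incubated for 5 hr, substrate for 2 hr at room temperature.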

[13] = target: Thyrotropin-releasing hormone receptor (Homo sapiens) (UniProt P34981); experiment: qHTS assay to identify small molecule antagonists of the thyrotropin-releasing hormone receptor (TRHR) signaling pathway (AID 1346877; active = well fitted inhibition curve with a large enough effect in the repeat runs, not every such curve was filed as active); conditions: TRHR-HEK293, TRH-induced calcium fluorescence, antagonist mode; series mostly up to 51.3 µM
In short: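 Human TRHR in HEK293 cells; inhibition of the intracellular calcium rise triggered by 1 nM TRH was followed by fluorescence over 3 min. Compounds were run at 15 concentrations, three replicates each.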

[14] = target: Thyrotropin-releasing hormone receptor (Homo sapiens) (UniProt P34981); experiment: qHTS assay to identify small molecule agonists of the thyrotropin-releasing hormone receptor (TRHR) signaling pathway (AID 1346891; calls by dose curve;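 note: HEK293 cells expressing TRHR with calcium dye readout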); conditions: TRHR-HEK293 calcium fluorescence, agonist mode; series mostly up to 57.6 µM
In short: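 Overnight-plated (18 h, 37 °C, 5% CO2) TRHR-Hek293 cells; 2 h calcium dye at 37 °C; compound in DMSO; 3-min kinetic fluorescence read.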

[15] = Human pregnane X receptor (PXR) small molecule agonists, qHTS cell viability counter screen (AID 1346977); conditions: PXR-Luc HepG2 viability, CellTiter-Fluor, 24 h; series mostly up to 92.4 µM; note: nearly all actives have a fitted effect of over 50% in size
In short: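 After a 5hr pre-incubation, PXR-Luc HepG2 cells received compounds plus positive control in DMSO and were kept 24hr at 37C. Cell viability was quantified by fluorescence from CellTiter-Fluor added for the final hour.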

[16] = Caspase-3/7 induction in HepG2 cells by small molecules, qHTS assay (AID 1346978); conditions: HepG2 caspase-3/7 activation, Caspase-Glo luminescence, 17 h; series mostly up to 92.4 µM; note: nearly all actives have a fitted effect of over 15% in size
In short: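 Wild-type HepG2 cells, 2,000/well, settled 5 hr at 37 C and 5% CO2, then compound-treated for 17 hr; caspase-3/7 activity read by luminescent Caspase-Glo 3/7 after 30 min at room temperature.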

[17] = Caspase-3/7 induction in CHO-K1 cells by small molecules, qHTS cell viability counter screen (AID 1346979); conditions: CellTiter-Fluor fluorescence, 17 h; series mostly up to 92.4 µM; note: nearly all actives have a fitted effect of over 35% in size
In short: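 Multiplexed with Caspase-Glo 3/7 in CHO-K1 cells, this counter screen added CellTiter-Fluor after 16hr of compound exposure and recorded fluorescence 1hr later.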

[18] = Caspase-3/7 induction in CHO-K1 cells by small molecules, qHTS assay (AID 1346980); conditions: CHO-K1 caspase-3/7 induction, Caspase-Glo luminescence, 17 h; series mostly up to 92.4 µM; note: nearly all actives have a fitted effect of over 15% in size
In short: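 Wild-type CHO-K1 cells exposed to compounds for 17hr at 37 C, 5% CO2. Caspase-3/7 activity then measured by Caspase-Glo 3/7 luminescence after 30min at room temperature.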

[19] = Caspase-3/7 induction in HepG2 cells by small molecules, qHTS cell viability counter screen (AID 1346981); conditions: CellTiter-Fluor fluorescence, 17 h; series mostly up to 92.4 µM; note: nearly all actives have a fitted effect of over 30% in size
In short: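 The parent HepG2 line is plated at 2,000 cells per well and rested 5 hr before compound pinning from DMSO stocks. Following a 16-hr treatment at 37 C, a fluorogenic live-cell substrate (CellTiter-Fluor) reports viability after 1 hr.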

[20] = target: Nuclear receptor subfamily 1 group I member 2 (Homo sapiens) (UniProt O75469); experiment: Human pregnane X receptor (PXR) small molecule agonists, qHTS assay (AID 1346982); conditions: PXR-Luc HepG2, CYP3A4 luciferase reporter, 24 h; series mostly up to 92.4 µM; note: nearly all actives have a fitted effect of over 35% in size
In short: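 After plating in 5% charcoal-stripped FBS and a 5 hr rest, PXR-Luc HepG2 cells received compounds in DMSO. Following 24 hr at 37 C, ONE-Glo was added and light output read.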

Measured: Potency

Chain of Estrogen receptor (Homo sapiens) (P03372 whole entry, looked up): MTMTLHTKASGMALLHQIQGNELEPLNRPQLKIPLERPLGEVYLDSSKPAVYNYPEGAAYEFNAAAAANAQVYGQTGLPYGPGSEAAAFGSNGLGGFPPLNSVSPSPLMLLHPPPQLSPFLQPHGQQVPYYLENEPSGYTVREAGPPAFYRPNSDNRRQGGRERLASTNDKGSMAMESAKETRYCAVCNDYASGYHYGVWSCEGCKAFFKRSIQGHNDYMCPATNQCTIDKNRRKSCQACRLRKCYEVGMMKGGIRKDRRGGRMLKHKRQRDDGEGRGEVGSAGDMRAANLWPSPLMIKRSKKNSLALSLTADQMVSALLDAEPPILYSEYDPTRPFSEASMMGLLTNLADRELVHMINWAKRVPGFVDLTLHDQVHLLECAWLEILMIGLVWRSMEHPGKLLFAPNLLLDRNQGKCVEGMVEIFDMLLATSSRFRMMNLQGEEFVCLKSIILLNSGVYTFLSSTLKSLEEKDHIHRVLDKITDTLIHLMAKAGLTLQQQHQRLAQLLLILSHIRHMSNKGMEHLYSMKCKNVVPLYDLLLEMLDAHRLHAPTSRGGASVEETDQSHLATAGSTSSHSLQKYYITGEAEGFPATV
Chain of Thyrotropin-releasing hormone receptor (Homo sapiens) (P34981 whole entry, looked up): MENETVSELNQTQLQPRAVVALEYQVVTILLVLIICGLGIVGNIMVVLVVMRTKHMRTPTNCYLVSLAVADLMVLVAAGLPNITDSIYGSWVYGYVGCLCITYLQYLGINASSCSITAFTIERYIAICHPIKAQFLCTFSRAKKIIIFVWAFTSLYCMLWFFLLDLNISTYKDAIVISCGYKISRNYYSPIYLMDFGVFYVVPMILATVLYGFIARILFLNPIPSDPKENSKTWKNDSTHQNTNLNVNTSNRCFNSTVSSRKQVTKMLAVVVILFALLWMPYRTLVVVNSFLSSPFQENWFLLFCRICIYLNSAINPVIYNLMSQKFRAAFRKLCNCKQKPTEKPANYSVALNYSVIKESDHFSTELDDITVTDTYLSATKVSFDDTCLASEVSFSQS
Chain of Thyrotropin receptor (Homo sapiens) (P16473 whole entry, looked up): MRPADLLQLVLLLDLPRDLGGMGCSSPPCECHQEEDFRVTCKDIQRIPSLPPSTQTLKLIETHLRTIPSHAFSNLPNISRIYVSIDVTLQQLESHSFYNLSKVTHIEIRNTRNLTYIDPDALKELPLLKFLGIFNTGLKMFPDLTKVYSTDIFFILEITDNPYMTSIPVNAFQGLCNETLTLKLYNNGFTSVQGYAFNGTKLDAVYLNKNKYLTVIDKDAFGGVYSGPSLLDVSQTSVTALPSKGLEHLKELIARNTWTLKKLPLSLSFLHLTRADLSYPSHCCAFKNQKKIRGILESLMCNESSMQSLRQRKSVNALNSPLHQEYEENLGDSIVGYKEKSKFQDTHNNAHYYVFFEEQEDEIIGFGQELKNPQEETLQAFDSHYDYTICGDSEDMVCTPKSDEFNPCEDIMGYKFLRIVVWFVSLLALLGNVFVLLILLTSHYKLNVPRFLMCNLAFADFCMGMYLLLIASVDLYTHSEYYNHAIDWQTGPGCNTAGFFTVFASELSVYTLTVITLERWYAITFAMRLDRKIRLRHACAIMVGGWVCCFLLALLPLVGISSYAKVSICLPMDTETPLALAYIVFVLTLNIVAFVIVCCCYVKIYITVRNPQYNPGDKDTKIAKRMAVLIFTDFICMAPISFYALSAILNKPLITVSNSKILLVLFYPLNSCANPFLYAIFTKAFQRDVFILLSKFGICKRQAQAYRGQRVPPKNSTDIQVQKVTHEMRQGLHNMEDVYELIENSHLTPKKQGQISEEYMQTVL
Chain of Nuclear receptor subfamily 1 group I member 2 (Homo sapiens) (O75469 whole entry, looked up): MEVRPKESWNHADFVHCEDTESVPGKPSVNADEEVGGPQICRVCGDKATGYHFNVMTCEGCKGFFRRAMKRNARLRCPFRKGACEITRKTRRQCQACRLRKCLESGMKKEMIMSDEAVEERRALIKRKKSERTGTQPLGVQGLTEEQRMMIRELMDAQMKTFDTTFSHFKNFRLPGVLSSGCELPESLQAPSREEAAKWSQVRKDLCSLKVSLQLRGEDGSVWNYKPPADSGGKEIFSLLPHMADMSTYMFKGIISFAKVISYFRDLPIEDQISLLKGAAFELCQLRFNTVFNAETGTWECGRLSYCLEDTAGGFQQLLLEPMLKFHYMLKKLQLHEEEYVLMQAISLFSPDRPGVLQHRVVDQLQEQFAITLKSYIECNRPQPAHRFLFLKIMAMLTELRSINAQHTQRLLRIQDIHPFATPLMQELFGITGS
Chain of Progesterone receptor (Homo sapiens) (P06401 whole entry, looked up): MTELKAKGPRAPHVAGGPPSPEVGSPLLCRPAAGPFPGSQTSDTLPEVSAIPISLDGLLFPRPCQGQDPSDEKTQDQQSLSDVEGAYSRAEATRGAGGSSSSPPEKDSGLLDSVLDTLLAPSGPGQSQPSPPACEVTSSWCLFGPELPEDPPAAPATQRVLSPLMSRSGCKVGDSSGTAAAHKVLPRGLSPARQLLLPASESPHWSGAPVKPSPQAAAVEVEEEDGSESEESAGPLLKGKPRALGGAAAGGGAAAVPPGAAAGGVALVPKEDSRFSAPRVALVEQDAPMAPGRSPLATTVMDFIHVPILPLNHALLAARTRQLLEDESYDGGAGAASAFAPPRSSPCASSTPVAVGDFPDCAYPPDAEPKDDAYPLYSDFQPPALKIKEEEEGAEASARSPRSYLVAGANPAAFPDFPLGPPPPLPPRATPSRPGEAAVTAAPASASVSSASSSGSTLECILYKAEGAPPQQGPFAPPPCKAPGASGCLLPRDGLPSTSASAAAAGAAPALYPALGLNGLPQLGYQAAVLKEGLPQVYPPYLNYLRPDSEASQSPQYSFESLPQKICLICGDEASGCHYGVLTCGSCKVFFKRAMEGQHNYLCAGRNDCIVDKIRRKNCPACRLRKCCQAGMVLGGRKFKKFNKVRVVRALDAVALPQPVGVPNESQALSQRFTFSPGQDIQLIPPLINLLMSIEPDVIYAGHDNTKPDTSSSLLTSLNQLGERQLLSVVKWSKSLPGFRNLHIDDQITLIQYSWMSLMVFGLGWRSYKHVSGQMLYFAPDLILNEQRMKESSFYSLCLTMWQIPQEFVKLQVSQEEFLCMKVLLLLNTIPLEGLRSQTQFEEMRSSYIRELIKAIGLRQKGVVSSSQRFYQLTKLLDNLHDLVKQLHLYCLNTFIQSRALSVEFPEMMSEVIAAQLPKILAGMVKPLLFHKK

CN(C)CCOCCN(C)CCO
inactive: all assays above

O=C(O)c1ccc(OCCN2CCCCC2)cc1
not listed: [13] | [14]
inactive: all other assays above

CCCCOC(=O)C(C)OC(=O)CCC (configuration not stated)
not listed: [10] | [11] | [13] | [14]
inactive: all other assays above

COc1ccc(/C=N/NC(=O)c2ccncc2)cc1OC
not listed: [11] | [16]
inactive: all other assays above

Cc1oc(=O)oc1CN1CCN(c2cc3c(cc2F)c(=O)c(C(=O)O)c2n3C(C)S2)CC1 (configuration not stated)
not listed: [12] | [15] | [16] | [20]
inactive: all other assays above

Cc1cccc(C(=O)O)c1[N+](=O)[O-]
not listed: [15]
inactive: all other assays above

CC(C)CCO
not listed: [8] | [13] | [14] | [15] | [16] | [18]
inactive: all other assays above

CCCCC(CC)COC(=O)c1ccccc1 (configuration not stated)
not listed: [15]
inactive: all other assays above

Cc1nc2ccccc2c(=O)o1
not listed: [8] | [13] | [14] | [15] | [18]
inactive: all other assays above

CC(C)(CO)[C@@H](O)C(=O)NCCCO
not listed: [9] | [13] | [14]
inactive: all other assays above

O=P(O)(O)OCC(O)CO (configuration not stated)
not listed: [3] | [4] | [13] | [14] | [16]
inactive: all other assays above

CNC(=O)C(c1ccccc1)c1ccccc1
not listed: [4] | [5] | [7] | [8] | [10] | [13] | [14]
inactive: all other assays above

CC(C)COC(=O)CC(C(=O)OCC(C)C)S(=O)(=O)O (configuration not stated)
not listed: [3] | [4] | [13] | [14]
inactive: all other assays above

CCCOCCOCCOCCO
not listed: [3] | [4] | [7] | [9]
inactive: all other assays above
